Drawing on PubChem BioAssay AID624141 (Broad Institute, 2012), this text covers outcome for 74 compounds.

The structures appear in SMILES notation. In all, about 17,000 compounds went through this assay and about 260 (1.5%) were called active.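 Rule for the calls: active = spot fluorescence over background with P-value below 7% in all four replicate spots, showing protein binding; inactive = the rest.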 Only a selection was taken, and actives are over-represented in it overall.

The target in this test is Myc proto-oncogene protein (Homo sapiens) (UniProt P01106). Description: binders of human c-Myc, primary screen, biochemical, small molecule microarray, anti-His fluorescence (AID 624141). As to conditions: His-c-Myc binding.
Sequence of Myc proto-oncogene protein (Homo sapiens) (P01106 whole entry, looked up): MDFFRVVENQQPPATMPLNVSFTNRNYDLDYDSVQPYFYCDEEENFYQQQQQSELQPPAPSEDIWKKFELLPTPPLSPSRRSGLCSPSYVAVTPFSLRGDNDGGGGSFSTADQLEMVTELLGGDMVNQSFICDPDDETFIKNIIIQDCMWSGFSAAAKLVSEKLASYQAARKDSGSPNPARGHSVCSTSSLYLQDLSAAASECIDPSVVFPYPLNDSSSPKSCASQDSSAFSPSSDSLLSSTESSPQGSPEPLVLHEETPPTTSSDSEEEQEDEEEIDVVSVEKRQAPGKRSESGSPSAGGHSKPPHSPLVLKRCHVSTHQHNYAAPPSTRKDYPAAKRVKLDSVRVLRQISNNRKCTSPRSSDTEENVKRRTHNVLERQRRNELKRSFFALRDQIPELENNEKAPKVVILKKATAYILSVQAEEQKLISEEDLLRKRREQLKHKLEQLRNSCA
For the compound `O=C(NCc1ccco1)c1nc2ncccn2n1`, the compound was called inactive.
As for `C[C@@H]1CCCCO[C@H](CN(C)Cc2ccncc2)[C@@H](C)CN([C@H](C)CO)C(=O)c2cc(NS(C)(=O)=O)ccc2O1`, the entry is “inactive”.
`C[C@@H]1CN([C@@H](C)CO)C(=O)CCCn2cc(nn2)CO[C@H]1CN(C)C(=O)Nc1ccc(N2CCCCC2)cc1`: the compound was called inactive.
As for `C=C(C(=O)O)C1CCC(CCC)OC1=O` (centres undefined), the entry is “inactive”.
As for `C[C@@H]1CN([C@@H](C)CO)C(=O)c2cc(NS(C)(=O)=O)ccc2O[C@H]1CN(C)C(=O)Nc1ccc(F)cc1`, the compound was classed as inactive.
To `C[C@@H]1CCCCO[C@@H](CN(C)Cc2ccncc2)[C@@H](C)CN([C@@H](C)CO)C(=O)c2cc(N(C)C)ccc2O1` belongs “inactive”; to `C[C@H](CO)N1C[C@H](C)[C@@H](CN(C)S(=O)(=O)c2cccs2)Oc2ccc(NC(=O)Nc3cccc4ccccc34)cc2CC1=O`, “inactive”.
As for `O=C1O[C@@H](c2ccccc2)[C@@H](c2ccccc2)N2[C@@H](c3ccc(O)cc3)[C@]3(C(=O)Nc4ccccc43)[C@@H](C(=O)O)[C@H]12`, the entry is “inactive”.
In the case of `CNC[C@@H]1Oc2c(NC(=O)Nc3ccccc3)cccc2C(=O)N([C@@H](C)CO)C[C@@H]1C`, the call was inactive.
Take `C[C@@H]1CN([C@H](C)CO)C(=O)Cc2cc(NS(=O)(=O)c3cccs3)ccc2O[C@@H]1CN(C)C(=O)Nc1ccc(F)cc1`: the compound was called inactive.
On to `Cc1ccc(OCC(=O)Nc2cc(-c3nc4cc(C)c(C)cc4o3)ccc2C)cc1`, for which the result was inactive.
On to `C[C@@H]1CN([C@H](C)CO)C(=O)c2cc(N(C)C)ccc2O[C@@H]1CN(C)S(=O)(=O)c1cn(C)cn1`, for which the result was inactive.
For the compound `C[C@@H]1CN([C@@H](C)CO)C(=O)Cc2cc(NC(=O)Nc3ccc(F)cc3)ccc2O[C@@H]1CN(C)C`, the call was inactive.
For `C[C@@H]1CN([C@H](C)CO)C(=O)Cc2cc(NC(=O)C3CC3)ccc2O[C@H]1CN(C)Cc1ccc(Cl)c(Cl)c1`, the compound was called active.
In the case of `Cc1nn(-c2ccccc2)c(CC(C)(C)C(=O)O)c1C(=O)O`, the call was inactive.
As for `CC1=CCC(C(C)(C)O[C@@H]2O[C@H](COC(=O)c3cc(O)c(O)c(O)c3)[C@@H](O)[C@H](O)[C@H]2O)CC1` (some centres undefined), the compound was classed as inactive.
To `C[C@@H]1CCCCO[C@H](CN(C)C(=O)Nc2ccccc2)[C@H](C)CN([C@H](C)CO)C(=O)c2cc(NC(=O)Nc3ccccc3)ccc2O1` belongs “inactive”; to `C[C@@H]1CN([C@@H](C)CO)C(=O)c2cc(NC(=O)CCCN(C)C)ccc2O[C@@H](C)CCCCO[C@H]1CN(C)Cc1ccc2c(c1)OCO2`, “inactive”; to `C[C@@H]1CN([C@@H](C)CO)C(=O)CCCn2cc(nn2)CO[C@@H]1CN(C)C(=O)C1CCCCC1`, “inactive”.
As for `C[C@@H]1CN([C@H](C)CO)C(=O)CCCn2cc(nn2)CO[C@@H]1CN(C)C(=O)Nc1ccc(-c2cccs2)cc1`, the result was inactive.
For `O=C(Nc1ccc(Cl)cc1C(=O)NCc1ccco1)c1ccco1`, the outcome was inactive.
For `Cc1noc(C)c1S(=O)(=O)Nc1ccc2c(c1)C(=O)N([C@H](C)CO)C[C@H](C)[C@@H](CN(C)C(=O)CCC(F)(F)F)OCCCC[C@H](C)O2`, the outcome was inactive.
For the compound `C/C=C(\C)C(=O)OC(/C=C/C(O)C(C)O)C1C=CC(=O)O1` (centres undefined), the compound was classed as inactive.
In the case of `COc1ccc(S(=O)(=O)Nc2cccc3c2O[C@H](CN(C)Cc2ccc4c(c2)OCO4)[C@H](C)CN([C@@H](C)CO)C3=O)cc1`, the call was inactive.
To `C[C@H](CO)N1C[C@H](C)[C@@H](CN(C)Cc2ccc(C(F)(F)F)cc2)Oc2ccc(NC(=O)CCN3CCOCC3)cc2C1=O` belongs “inactive”.
For `C[C@@H]1CN([C@@H](C)CO)C(=O)c2cccc(NC(=O)c3ccc(-c4nccs4)cc3)c2O[C@H]1CN(C)C(=O)Nc1ccccc1`, the compound was called inactive.
As to `C[C@@H]1CN([C@H](C)CO)C(=O)Cc2cc(NC(=O)CCN3CCOCC3)ccc2O[C@H]1CN(C)C`, the result was inactive.
In the case of `Cc1cc(C)nc(SC2CCCCC2NS(=O)(=O)c2ccc(Cl)cc2)n1` (centres undefined), the call was inactive.
In the case of `C=C(C(=O)O)C1CCC2(C)CCC(=O)C(C)=C2C1` (centres undefined), the compound was classed as inactive.
To `COc1ccc(S(=O)(=O)N(C)C[C@@H]2Oc3ccc(NC(=O)Nc4cccc5ccccc45)cc3C(=O)N([C@H](C)CO)C[C@H]2C)cc1` belongs “inactive”; to `C[C@H]1CN([C@@H](C)CO)C(=O)CCCn2cc(nn2)CO[C@@H]1CN(C)S(=O)(=O)c1cccs1`, “inactive”; to `C[C@H]1CN([C@@H](C)CO)C(=O)c2cc(NC(=O)Cn3cnnn3)ccc2O[C@H]1CN(C)C(=O)NC1CCCCC1`, “inactive”.
For `C/C=C1/[C@H](O[C@@H]2O[C@H](CO)[C@@H](O)[C@H](O)[C@H]2O)OC=C2C(=O)O[C@@H]3C[C@@H](C(C)CO)[C@H](COC(=O)C[C@H]21)[C@H]3C` (some centres undefined), the call was inactive.
As for `C[C@@H]1CN([C@@H](C)CO)C(=O)c2cc(NS(C)(=O)=O)ccc2O[C@@H](C)CCCCO[C@@H]1CN(C)C(=O)c1ccccc1`, the result was inactive.
With `C[C@@H]1CCCCO[C@@H](CN(C)C(=O)Nc2ccccc2)[C@@H](C)CN([C@@H](C)CO)C(=O)c2cc(N(C)C)ccc2O1`, the result was inactive.
With `C[C@@H]1CN([C@H](C)CO)C(=O)c2cccc(NC(=O)Nc3ccc4c(c3)OCO4)c2O[C@H]1CN(C)S(=O)(=O)c1ccccc1`, the call was inactive.
Regarding `C[C@@H]1CCCCO[C@H](CN(C)C(=O)Nc2ccc3c(c2)OCO3)[C@H](C)CN([C@H](C)CO)C(=O)c2cc(NS(C)(=O)=O)ccc2O1`, the call was inactive.
As to `Nc1nnc(SCCN2C(=O)c3ccccc3S2(=O)=O)s1`, the outcome was inactive.
With `Cn1c(OCc2cccnc2)nc2c1c(=O)n(Cc1ccc(Cl)c(Cl)c1)c(=O)n2C`, the outcome was inactive.
With `CN(C)c1nc(N)nc(CSc2ccccn2)n1`, the result was inactive.
Take `COc1ccc(C#Cc2ccc3c(c2)[C@]2(C(=O)N3)[C@H](C(=O)N3CCc4cc(OC)c(OC)cc4C3)[C@H]3C(=O)O[C@H](c4ccccc4)[C@H](c4ccccc4)N3[C@@H]2c2ccc(O)cc2)cc1`: the result was inactive.
To `Cc1ccc(Cn2ncc3c(N4CCN(CCOc5ccc(C)cc5)CC4)ncnc32)cc1` belongs “inactive”; to `C[C@@H]1CCCCO[C@@H](CN(C)C(=O)c2ccccc2)[C@@H](C)CN([C@@H](C)CO)C(=O)c2cc(NS(=O)(=O)c3ccccc3)ccc2O1`, “inactive”; to `C[C@H](CO)N1C[C@H](C)[C@H](CN(C)Cc2ccc(C(F)(F)F)cc2)Oc2c(NC(=O)C3CCOCC3)cccc2C1=O`, “inactive”.
`Cc1noc(C)c1S(=O)(=O)Nc1ccc2c(c1)C(=O)N([C@@H](C)CO)C[C@H](C)[C@@H](CN(C)C)OCCCC[C@@H](C)O2`: the compound was classed as inactive.
Regarding `C[C@H](CO)N1C[C@H](C)[C@@H](CN(C)S(=O)(=O)c2ccc(Oc3ccccc3)cc2)OCc2cn(nn2)CCCC1=O`, the call was inactive.
Turning to `O=C(O)CCC(=O)Nc1ccc(-c2nc3ccccc3o2)cc1`, the compound was called inactive.
`CC(C)NC(=O)Nc1ccc2c(c1)C(=O)N([C@@H](C)CO)C[C@H](C)[C@H](CN(C)C(=O)c1ccccc1)OCCCC[C@@H](C)O2`: the compound was called inactive.
As for `C[C@@H]1CCCCO[C@@H](CN(C)C(=O)Nc2ccccc2)[C@@H](C)CN([C@H](C)CO)C(=O)c2cc(NC(=O)Nc3ccc(F)cc3)ccc2O1`, the call was inactive.
To `C=C1C[C@@]23CC[C@@H]4[C@](C)(CO)CCC[C@@]4(C)[C@@H]2CC[C@@H]1C3` belongs “inactive”; to `Cc1scc(C(=O)NCCc2ccc(S(N)(=O)=O)cc2)c1-c1ccccc1`, “inactive”.
As for `C[C@H](CO)N1C[C@H](C)[C@H](CN(C)C(=O)CCC(F)(F)F)OCCCC[C@H](C)Oc2ccc(NS(C)(=O)=O)cc2C1=O`, the call was active.
As for `C[C@@H]1CCCCO[C@H](CN(C)C(=O)CCC(F)(F)F)[C@H](C)CN([C@H](C)CO)C(=O)c2cc(NS(C)(=O)=O)ccc2O1`, the entry is “inactive”; as for `C[C@H]1CN([C@@H](C)CO)C(=O)Cc2cc(NC(=O)Nc3ccccc3)ccc2O[C@H]1CN(C)Cc1ccncc1`, “inactive”.
Turning to `C[C@H](CO)N1C[C@H](C)[C@H](CN(C)C(=O)Nc2ccc(C(F)(F)F)cc2)Oc2ccc(NS(=O)(=O)c3ccccc3)cc2CC1=O`, the compound was called inactive.
`C[C@H]1CN([C@@H](C)CO)C(=O)c2cc(NS(=O)(=O)c3ccccc3)ccc2O[C@@H]1CN(C)C(=O)NC1CCCCC1`: the call was inactive.
In the case of `CC(C)NC(=O)Nc1ccc2c(c1)C(=O)N([C@H](C)CO)C[C@@H](C)[C@@H](CN(C)C(=O)c1ccncc1)OCCCC[C@H](C)O2`, the call was inactive.
As for `O=c1c2ccccc2[nH]c(=S)n1CCN1CCC(=C(c2ccc(F)cc2)c2ccc(F)cc2)CC1`, the outcome was active.
For the compound `COc1ccc2ccccc2c1CNCc1ccccn1`, the outcome was active.
As for `OC[C@@]1(O)CO[C@H](OC[C@H]2O[C@@H](OC(CCCCc3ccc(O)cc3)CCc3ccc(O)cc3)[C@H](O[C@H]3OC[C@](O)(CO)[C@H]3O)[C@@H](O)[C@@H]2O)[C@@H]1O` (some centres undefined), the entry is “inactive”; as for `CC(C)NC(=O)N(C)C[C@@H]1OCCCC[C@@H](C)Oc2ccc(NC(=O)Nc3ccccc3)cc2C(=O)N([C@H](C)CO)C[C@@H]1C`, “inactive”.
With `C[C@H]1CN([C@@H](C)CO)C(=O)c2cc(NC(=O)Cn3cnnn3)ccc2O[C@@H]1CN(C)S(=O)(=O)c1cccs1`, the result was inactive.
Regarding `CC(C)NC(=O)N(C)C[C@H]1Oc2ccc(NC(=O)CCC(F)(F)F)cc2CC(=O)N([C@@H](C)CO)C[C@@H]1C`, the result was inactive.
As for `Cc1noc(C)c1S(=O)(=O)N(C)C[C@H]1Oc2c(NC(=O)c3cnccn3)cccc2C(=O)N([C@H](C)CO)C[C@H]1C`, the entry is “active”; as for `O=C(NCCCn1ccnc1)c1cnn2c(C(F)(F)F)cc(-c3ccccc3)nc12`, “inactive”; as for `C[C@@H]1CN([C@H](C)CO)C(=O)c2cccc(NC(=O)Nc3ccccc3)c2O[C@@H]1CN(C)C(=O)NC1CCCCC1`, “inactive”.
As for `C[C@H]1CN([C@@H](C)CO)C(=O)Cc2cc(N(C)C)ccc2O[C@@H]1CN(C)S(=O)(=O)c1ccc(F)cc1`, the entry is “inactive”; as for `C[C@@H]1CN([C@H](C)CO)C(=O)c2cc(NS(=O)(=O)c3ccccc3)ccc2O[C@@H](C)CCCCO[C@@H]1CN(C)C(=O)CCC(F)(F)F`, “inactive”.
For the compound `C[C@H](CO)N1C[C@H](C)[C@@H](CN(C)C(=O)Nc2cccc3ccccc23)OCCCC[C@H](C)Oc2ccc(N(C)C)cc2C1=O`, the result was active.
To `Cc1noc(C)c1S(=O)(=O)Nc1ccc2c(c1)C(=O)N([C@@H](C)CO)C[C@@H](C)[C@H](CN(C)C(=O)NC(C)C)OCCCC[C@@H](C)O2` belongs “active”.
With `C[C@@H]1CCCCO[C@@H](CN(C)C(=O)CCC(F)(F)F)[C@@H](C)CN([C@H](C)CO)C(=O)c2cc(NC(=O)CCC(F)(F)F)ccc2O1`, the call was inactive.
For the compound `C[C@@H]1CN([C@H](C)CO)C(=O)Cc2cc(NC(=O)C3CC3)ccc2O[C@H]1CN(C)Cc1ccc2c(c1)OCO2`, the compound was called inactive.
As for `COc1ccc(NC(=O)N(C)C[C@@H]2OCCCC[C@H](C)Oc3ccc(NC(=O)c4ccccc4)cc3C(=O)N([C@H](C)CO)C[C@H]2C)cc1`, the call was inactive.
Turning to `CCCCc1nn(-c2ccccc2C(F)(F)F)c(=O)n1Cc1ccc(-c2ccccc2S(=O)(=O)NC(=O)c2sccc2C)cc1`, the compound was called active.
